Activity calls are given as the source filed them.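 The calls were made as follows, unless noted: active = mean inhibition over 43.08%, the solvent-only control mean plus 3 SD; inactive = the rest.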
How the values were obtained:
[1] = target: Nuclear receptor coactivator 3 (Homo sapiens) (UniProt Q9Y6Q9); assay: SRC3 coactivator transcriptional activity inhibitors, confirmation, cell-based, luminescence, quadruplicate (AID 588792); conditions: HEK293 GAL4-SRC3 luciferase reporter, at 3.6 µM, hits give high values;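 also: 0% = DMSO treated cells and 100% = gossypol at 36 µM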
[2] = system: transactivating tegument protein VP16 (Human herpesvirus 1), Gal4-VP16 luciferase reporter; assay: VP16 transactivation inhibitors, counter-screen for SRC3 inhibitor project, cell-based, luminescence, high throughput (AID 588794; in the data active = inhibition above about 30%); conditions: mammalian cells, VP16-driven luciferase reporter luminescence; at 3.6 µM; hits give high values

Sequence of Nuclear receptor coactivator 3 (Homo sapiens) (Q9Y6Q9 whole entry, looked up, the tested form may be a part): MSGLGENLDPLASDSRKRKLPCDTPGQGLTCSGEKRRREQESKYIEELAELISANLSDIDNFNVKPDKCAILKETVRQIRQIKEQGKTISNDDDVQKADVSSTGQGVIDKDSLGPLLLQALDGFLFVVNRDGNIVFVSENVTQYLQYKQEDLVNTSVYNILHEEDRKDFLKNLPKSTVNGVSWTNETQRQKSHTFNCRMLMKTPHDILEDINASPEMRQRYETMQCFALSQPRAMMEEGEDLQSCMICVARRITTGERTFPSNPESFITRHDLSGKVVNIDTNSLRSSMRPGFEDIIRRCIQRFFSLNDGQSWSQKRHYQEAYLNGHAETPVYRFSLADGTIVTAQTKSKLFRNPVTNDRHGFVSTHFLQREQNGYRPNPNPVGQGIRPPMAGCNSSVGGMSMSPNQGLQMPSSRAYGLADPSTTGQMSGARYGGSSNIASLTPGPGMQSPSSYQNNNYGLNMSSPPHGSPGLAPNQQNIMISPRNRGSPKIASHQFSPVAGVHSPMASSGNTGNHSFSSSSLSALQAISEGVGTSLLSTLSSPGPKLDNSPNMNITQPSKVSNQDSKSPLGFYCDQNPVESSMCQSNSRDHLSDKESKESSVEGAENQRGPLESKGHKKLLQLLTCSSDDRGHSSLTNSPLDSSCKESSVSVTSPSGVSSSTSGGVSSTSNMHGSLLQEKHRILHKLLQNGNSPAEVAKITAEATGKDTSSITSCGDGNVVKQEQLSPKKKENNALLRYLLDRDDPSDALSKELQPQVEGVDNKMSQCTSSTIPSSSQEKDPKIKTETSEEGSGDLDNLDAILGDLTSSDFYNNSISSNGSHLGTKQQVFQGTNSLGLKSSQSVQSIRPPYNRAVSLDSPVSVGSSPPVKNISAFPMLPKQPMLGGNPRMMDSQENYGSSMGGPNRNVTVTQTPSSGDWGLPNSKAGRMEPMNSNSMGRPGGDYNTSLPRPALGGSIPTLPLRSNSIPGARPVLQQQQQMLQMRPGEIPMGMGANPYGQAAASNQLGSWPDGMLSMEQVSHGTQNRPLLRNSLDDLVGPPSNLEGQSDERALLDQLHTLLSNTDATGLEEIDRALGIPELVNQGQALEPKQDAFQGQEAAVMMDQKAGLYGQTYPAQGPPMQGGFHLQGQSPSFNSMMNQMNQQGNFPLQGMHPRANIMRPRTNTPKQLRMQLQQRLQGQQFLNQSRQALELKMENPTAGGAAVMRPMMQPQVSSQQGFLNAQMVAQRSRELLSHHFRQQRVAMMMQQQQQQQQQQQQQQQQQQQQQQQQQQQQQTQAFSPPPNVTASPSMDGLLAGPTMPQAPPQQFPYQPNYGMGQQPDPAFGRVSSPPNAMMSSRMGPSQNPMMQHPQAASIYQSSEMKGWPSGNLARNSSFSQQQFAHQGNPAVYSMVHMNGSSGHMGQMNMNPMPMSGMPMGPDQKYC

| Compound | inhibition [1] | inhibition [2] |
| --- | --- | --- |
| CC1CCCC=CC2CC(OC(=O)CN(C)C)CC2C(O)C=CC(=O)O1 (centres undefined) | 65.1% (active) | 71.2% (active) |
| Oc1cccc2ccc(Nc3ccccn3)nc12 | 3.4% (inactive) | -8.03% (inactive) |
| CCN(c1ccccc1)S(=O)(=O)c1ccc(C(=O)Nc2nnc(-c3ccco3)o2)cc1 | 8.7% (inactive) | 9.19% (inactive) |
| C=CCn1c(NCCc2ccccc2)nc2c1c(=O)n(C)c(=O)n2C | 4.32% (inactive) | 28.1% (inactive) |
| Cn1c(SCC(=O)Nc2ccc(Cl)cc2)nc(O)cc1=O | -1.75% (inactive) | -9.43% (inactive) |
| Cc1cc(=O)oc2cc(NC(=O)COc3cccc(C(F)(F)F)c3)ccc12 | 7.34% (inactive) | -7.4% (inactive) |
| CCOc1ccc(N(CC)C(=O)Cc2c(C(=O)O)n(C)c3ccccc23)cc1 | -8.28% (inactive) | 7.58% (inactive) |
| O=C(Nc1nc(-c2ccc3c(c2)OCCO3)cs1)c1ccc(S(=O)(=O)N2CCCCC2)cc1 | -0.44% (inactive) | 32.6% (active) |
| COc1ccc(CCNC(=O)C2CCCN(S(C)(=O)=O)C2)cc1OC (centres undefined) | -14% (inactive) | -3.27% (inactive) |
| COc1ccc(-c2csc(NC(=O)c3ccc(S(=O)(=O)N4CCc5ccccc5C4)cc3)n2)cc1 | 25.1% (inactive) | 24.1% (inactive) |
| CC(=O)/C=C/c1ccc2ccccc2n1 | -15.9% (inactive) | 18.8% (inactive) |
| Cc1ccc(N=Nc2ccc3ccccc3c2O)cc1 | 30.8% (inactive) | 17.5% (inactive) |
| COc1ccc(NC(=O)c2oc3ccc(S(=O)(=O)N4CCC5(CC4)OCCO5)cc3c2C)cc1 | 5.45% (inactive) | 8.97% (inactive) |
| CS(=O)c1nc(-c2ccc(Br)cc2)cc(-c2ccccc2)c1C#N (centres undefined) | 43.9% (active) | 26.6% (inactive) |
| COc1ccc(-n2c(C)cc(C(=O)COc3ccc(C)nc3[N+](=O)[O-])c2C)cc1 | 14.4% (inactive) | 10.7% (inactive) |
| CC(=O)N1CCCc2cc(S(=O)(=O)N3CCCC(C(=O)NCc4ccc(Cl)cc4)C3)ccc21 (centres undefined) | 4.47% (inactive) | 9.17% (inactive) |
| CN(C)c1cc[n+](CC(=O)Nc2ccc(Oc3ccccc3)cc2)cc1 | 15.7% (inactive) | 20.2% (inactive) |

From PubChem BioAssay
